Experiment [1] can be described thus: Viability qHTS for spleen associated tyrosine kinase inhibitor (SYKi) naive MV4-11 cells (AID 1963823). Further: nearly all actives have a fitted effect of over 40% in size. In outline: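 CellTiter-Glo luminescence, 10 min room-temperature incubation, gave viability. Cells: naive MV4-11 (500/well), treated 72 hr at 37 C, 5% CO2.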
In general terms: In qHTS, concentration-response curves come from the screen itself.

Experiment [2] can be described thus: Viability qHTS for spleen associated tyrosine kinase inhibitor (SYKi) drug resistant MV4-11 cells (AID 1963824). Further: nearly all actives have a fitted effect of over 35% in size. An outline of the steps:
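SYK-inhibitor-resistant MV4-11 AML cells were seeded at 500 per well onto compound and cultured 72 hours (37 °C, 5% CO2). CellTiter-Glo was then added, and after 10 min at room temperature, luminescence gave viability.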

Experiment [3] can be described thus: Cellular viability qHTS for adrenocortical cancer (ACC) cell line SW-13 (AID 1963989). Further: nearly all actives have a fitted effect of over 65% in size.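 On activity (max response): cells grown in serum-free medium with ITS supplement; on the % scale 0 is the no-effect control and ±100 the full control effect.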 The following applies: SW-13 ACC cells viability, CellTiter-Glo, 48 h; activity (max response): hits give low values. An outline of the steps: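 Here, serum-free SW-13 cultures were dosed up to 46 uM. Following 48 h, ATP-dependent luminescence (CellTiter-Glo) reported viable cells, and logistic modeling produced IC50 values.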

A short description of experiment [4]: Cellular viability qHTS for adrenocortical cancer (ACC) cell line NCI-H295R (AID 1963990). Further: nearly all actives have a fitted effect of over 60% in size. An outline of the steps: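 Viability of NCI-H295R after 48 h of treatment (final up to 46 uM) measured through cellular ATP luminescence.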

The values that follow come from PubChem BioAssay (NCATS).

Each structure is given as a SMILES string. Several values for one entry are separate records, joined by “and”; a condition that tells them apart may be missing. Equal entries are not always repeated. Records with an inconclusive call do not appear. Values without a mark were called inactive. Activity calls are given as the source filed them. The call rests on the fitted dose curve; in most records, active means well fitted curve in the direction sought with a large enough effect; inconclusive means small, poorly fitted or top-dose-only effect, or another doubt; inactive means no such curve, though single readings can be large; an effect the other way counts as inactive or inconclusive.
Potency means the concentration at half of the fitted maximal effect.

Turning to `CN1CCN(Cc2ccc(Nc3ncc(Cl)c(Nc4ccccc4S(=O)(=O)N(C)C)n3)cc2)CC1`, the Potency in experiment [1] is 6 nM (active); in experiment [2] it was 9.6 nM (active); in experiment [3], 0.75 µM (active); in experiment [4], 237 nM (active).
The matching figures for `C[C@@H](Oc1ccc2[nH]nc(/C=C/c3cnn(CCO)c3)c2c1)c1c(Cl)cncc1Cl`: 23.5 nM (active), 52.5 nM (active), 3.98 µM (active) and 5010 nM (active).
Turning to `COCCOc1cnc2ccn([C@H](C)c3nnc4c(F)cc(-c5cnn(C)c5)cn34)c(=O)c2c1`, the Potency result in experiment [1], in experiment [2] and in experiment [4] was “inactive” in each case. In addition, the activity (max response) in experiment [3] was -16.1%.
In the case of `O=C1[C@H](CC[C@H](O)c2ccc(F)cc2)[C@@H](c2ccc(O)cc2)N1c1ccc(F)cc1`, the Potency in experiment [1] was 20.6 µM (active) and 20.9 µM (active); in experiment [2], 14.6 µM (active) and 20.9 µM (active). For the same compound, the activity (max response) in experiment [3] was -3.67% and -14.5%. The Potency entry in experiment [4] was “inactive”.
Turning to `COc1cccc(Nc2ncnn3ccc(CN4CC[C@@H](N)[C@H](O)C4)c23)c1`, the Potency was 41.1 nM (active) in experiment [1], 184 nM (active) in experiment [2] and 0.316 µM (active) in experiment [3]. Besides, the Potency result in experiment [4] was “inactive”.
Consider `COc1c2occc2c(OC)c2c(=O)cc(C)oc12`, for which the Potency result in experiment [1], in experiment [2] and in experiment [4] was “inactive” each time. Moreover, the activity (max response) in experiment [3] is 12.7%.
Regarding `O=C(/C=C/c1cccc(S(=O)(=O)Nc2ccccc2)c1)NO`, the Potency is 563 nM (active) and 417 nM (active) in experiment [1]; 282 nM (active) and 332 nM (active) in experiment [2]; 3.55 µM (active) in experiment [3]; 2510 nM (active) in experiment [4].
Take `CN(C)C(=S)SC(=S)N(C)C`: the Potency in experiment [1] was 1680 nM (active); in experiment [2], 1680 nM (active); in experiment [3] it was 9.2 µM (active); in experiment [4] it was 2310 nM (active).
As for `CN(C)CCn1nnnc1SCC1=C(C(=O)O)N2C(=O)[C@@H](NC(=O)Cc3csc(N)n3)[C@H]2SC1`, the Potency entry in experiment [1], in experiment [2] and in experiment [4] was “inactive” each time. Further, the activity (max response) in experiment [3] was 8.48%.
Turning to `COc1cc(C(N)=O)ccc1NC(=O)[C@@H]1N[C@@H](CC(C)(C)C)[C@@]2(C(=O)Nc3cc(Cl)ccc32)[C@H]1c1cccc(Cl)c1F`, the Potency was 5900 nM (active) in experiment [1], 4680 nM (active) in experiment [2], 15.8 µM (active) in experiment [3] and 11200 nM (active) in experiment [4].
For `COc1cc2nccc(Oc3ccc(NC(=O)c4cn(C(C)C)c(=O)n(-c5ccc(F)cc5)c4=O)cc3F)c2cc1OC`, the Potency in experiment [1] was 186 nM (active); in experiment [2], 468 nM (active). Besides, in experiment [3], the activity (max response) is 9.27%. Also, the Potency result in experiment [4] is “inactive”.
As for `CC(=NNC(=O)c1cccc(S(=O)(=O)N2CCOCC2)c1)c1cc(Cl)ccc1O`, the Potency in experiment [1] was 742 nM (active); in experiment [2] it was 742 nM (active); in experiment [3] it was 3.55 µM (active); in experiment [4], 4470 nM (active).
Consider `CCCCN1C[C@H](O)[C@@H](O)[C@H](O)[C@H]1CO`, for which the Potency result in experiment [1], in experiment [2] and in experiment [4] was “inactive” throughout. Further, in experiment [3], the activity (max response) is -2.93%.
Regarding `CCN(CC)CCNC(=O)c1cc(S(C)(=O)=O)ccc1OC`, the Potency result in experiment [1], in experiment [2] and in experiment [4] was “inactive” throughout. Further, the activity (max response) in experiment [3] was 12.2%.
As for `O=C(O)CCCc1ccccc1`, the Potency entry in experiment [1], in experiment [2] and in experiment [4] was “inactive” in each case. The activity (max response) in experiment [3] is 16.4%.
Consider `Cc1c(NC(=O)c2cc(C(N)=O)nc3cc(F)ccc23)c(C(F)(F)F)nn1Cc1ccc(C(C)(C)C)cc1`, for which the Potency in experiment [1] was 20900 nM (active); in experiment [2], 16600 nM (active). Besides, the activity (max response) in experiment [3] is 8.86%. Besides, the Potency entry in experiment [4] is “inactive”.
The matching figures for `COCc1c(-c2ccc(NC(=O)Nc3cc(C(F)(F)F)ccc3F)c(F)c2)c2c(N)ncnn2c1CN1CCOCC1`: 10.5 nM (active), 16.4 nM (active), -5.64% and “inactive”.
As to `CC1=C(/C=C/C(C)=C/C=C/C(C)=C/C(=O)O)C(C)(C)CCC1`, the Potency in experiment [1] is 668 nM (active) and 132 nM (active); in experiment [2], 1.06 µM (active) and 468 nM (active). The activity (max response) in experiment [3] is -7.6% and 3.95%. Further, the Potency result in experiment [4] is “inactive”.
Consider `O=C1Nc2ccc(Cl)cc2[C@@](C#CC2CC2)(C(F)(F)F)O1`, for which the Potency in experiment [1] is 16.6 µM (active) and 5.17 µM (active); in experiment [2], 13.2 µM (active) and 5.8 µM (active); in experiment [3], 18.4 µM (active) and 25.1 µM (active); in experiment [4], 22400 nM (active).
Consider `N#Cc1ccc(COC[C@H]2O[C@@H](n3c(NCc4ccc(Cl)c(Cl)c4)nc4c(N)ncnc43)[C@H](O)[C@@H]2O)cc1`, for which the Potency in experiment [1] was 4680 nM (active); in experiment [2], 2.52 µM (active) and 3.32 µM (active); in experiment [3] it was 25.1 µM (active). Besides, the Potency entry in experiment [4] was “inactive”.
As to `C=CC(=O)Nc1ccc2ncnc(Nc3cccc(Br)c3)c2c1`, the Potency was 2590 nM (active) in experiment [1], 2310 nM (active) in experiment [2], 1.26 µM (active) in experiment [3] and 4470 nM (active) in experiment [4].
`O=C(NCCCNc1nc(Nc2cccc(CN3CCOCC3)c2)ncc1C1CC1)C1CCC1`: the Potency in experiment [1] is 132 nM (active); in experiment [2] it was 291 nM (active). Besides, the activity (max response) in experiment [3] is 10.1%. Besides, the Potency entry in experiment [4] is “inactive”.
For the compound `Cc1cc(N2CCOCC2)ccc1Nc1nc(NC2CCCCC2)c2[nH]cnc2n1`, the Potency was 833 nM (active) in experiment [1], 461 nM (active) in experiment [2], 25.1 µM (active) in experiment [3] and 28200 nM (active) in experiment [4].
For `CCN(CC)CCNC(C(=O)OCCC(C)C)c1ccccc1` (centres undefined), the Potency entry in experiment [1], in experiment [2] and in experiment [4] was “inactive” throughout. Besides, in experiment [3], the activity (max response) was -2.2%.
On to `C[N+](C)(C)CCCCCCCCCC[N+](C)(C)C`, for which the Potency entry in experiment [1], in experiment [2] and in experiment [4] was “inactive” throughout. Further, the activity (max response) in experiment [3] was 14.5%.
With `COc1ccc(Cc2cnc(N)nc2N)cc1OC`, the Potency entry in experiment [1], in experiment [2] and in experiment [4] was “inactive” in each case. Also, the activity (max response) in experiment [3] was 8.41%.
